# Assay outcomes as filed in PubChem.
# Shown are actives, neighbours in structure and some others; about 4.6% of the full set was active somewhere.
# PfHsp90 set2 – growth inhibition of PfHsp90-expressing yeast, primary screen, antimalarial PfHsp90 inhibitor project, S. cerevisiae, BacTiter-Glo luminescence, single point, set 2; BacTiter-Glo ATP, 48 h; yeast lacking PDR1 and PDR3 efflux regulators; inhibition, % at 9.4 µM; actives 0.32% (n = 310,000); AID 504621, 2011;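 active = every replicate shows inhibition above about 80%, whatever the replicate mean, limit read from the data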;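 note: 0% = DMSO neutral controls and 100% = 20 µM radicicol positive controls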
# V-ATPase pHluor – regulators of yeast V-ATPase proton pumping, primary screen, pHLuorin cytosolic pH fluorescence; S. cerevisiae; response, % at 10 µM; actives 0.37% (n = 350,000); in the data active = response mostly above about 7.3%, no sharp cut-off; inactive = mostly below about 5.4%; note: actives read high
# tim10-1 inh – growth inhibitors of tim10-1 mutant yeast, primary screen, luminescence, uHTS. S. cerevisiae tim10-1 ts strain growth, BacTiter-Glo, 24 h. inhibition, % at 20 µM. actives 2.2% (n = 330,000). AID 463190, 2010;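 active = inhibition of at least 40%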;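 note: mutant grown at 25 °C; 0% = DMSO wells with yeast and 100% = wells holding no yeast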
# TIM10 inh – growth inhibitors of isogenic TIM10 control yeast, primary screen, counter-screen for tim10-1 yeast inhibitor project, luminescence, uHTS; inhibition, % at 10 µM; actives 1.4% (n = 330,000); AID 463195, 2010; S. cerevisiae TIM10 strain growth, BacTiter-Glo luminescence, 24 h;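 active = inhibition of 40% or more at the single tested concentration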;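 note: wild-type TIM10 isogenic control strain grown at permissive 25 °C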
# tim23-1 inh – growth inhibitors of tim23-1 mutant yeast, primary screen, luminescence, uHTS | S. cerevisiae tim23-1 growth, BacTiter-Glo luminescence, 24 h | inhibition, % at 20 µM | actives 1.3% (n = 330,000) | AID 463212, 2010;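 active = growth inhibition of the mutant yeast at or above 50%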;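 note: temperature-sensitive mutant grown at 25 °C; plate controls were DMSO-treated mutant yeast for no effect and medium wells lacking yeast for full effect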
# SKKanGAS inh – S. pyogenes SKKanGAS growth inhibitors in kanamycin, primary screen, streptokinase expression inhibitor project, SKKanGAS strain, BacTiter-Glo luminescence. inhibition, % at 7.5 µM. actives 1.3% (n = 300,000). 6 h;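 active = mean replicate score, as percent of positive control median, at least 50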;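 note: strain carries kanamycin resistance gene driven by streptokinase promoter and grows in 40 µg/ml kanamycin; loss of luminescence reflects streptokinase promoter inhibition or plain growth inhibition; 0% = median of DMSO wells and 100% = positive control at its reference dose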
# * hit, by the source's call; · = not tested or not shown.
SMILES,PfHsp90 set2,V-ATPase pHluor,tim10-1 inh,TIM10 inh,tim23-1 inh,SKKanGAS inh
COc1ccc(C(=O)NCc2nnc(SC)n2Cc2ccccc2)cc1,6,12,15,7,8,-2
O=C(CN1C(=O)COc2ccc(S(=O)(=O)N3CCCCC3)cc21)NCc1ccc(F)cc1,-13,2,-3,2,12,103*
O=C(/C=C/c1ccccc1)NC(=S)NNC(=O)Cc1cccs1,3,-1,23,5,-4,79*
COc1ccccc1C(=O)NNC(=S)NC(=O)c1cc(OC)c(OC)c(OC)c1,-18,0,9,13,-32,80*
Cc1cccc2sc(NNC(=O)c3cc(-c4cccs4)nc4ccccc34)nc12,-98,0,36,-29,32,88*
Cc1[nH][nH]c(=O)c1C(c1c(C)[nH][nH]c1=O)c1cn(Cc2ccc(F)cc2)c2ccccc12,-15,0,·,·,·,·
COc1ccc(CN2CCN(C(=O)c3cccc4ccccc34)CC2)cc1OC,0,-1,15,4,17,-6
CC(C)c1ccc(O)c(NC(=S)NC(=O)c2ccc3c(c2)OCO3)c1,-60,-2,36,28,20,60*
C/C(=N\NC(=O)c1nnn(-c2nonc2N)c1-c1ccccc1)c1cccnc1,0,1,-18,-2,-8,·
CC(C)Cn1c(N)c(C(=O)CSc2ncnc3sc4c(c23)CCCC4)c(=O)n(C)c1=O,-14,-1,5,-7,21,42
CCCc1nc2ccccc2c(=O)n1/N=C/c1c(C)[nH]n(-c2ccc(C)cc2)c1=O,42,6,22,7,17,97*
CCCN(CC(=O)Nc1ccccc1OC)Cc1c(O)ccc2ccccc12,-3,-2,10,13,7,2
COc1ccccc1-c1nnc(SCC(=O)Nc2ccc(Cl)cc2Cl)o1,·,-3,35,13,20,14
COc1cccc(-c2nc(N3CCCCC3C)c3ccccc3n2)c1O (stereo not drawn),-19,-2,22,-1,14,76*
O=C(CSc1nnnn1-c1ccccc1)N1CCc2ccccc21,13,5,7,7,16,-3
COc1ccc2cc3cc(C(=O)Nc4ccc5c(c4)OCO5)oc3nc2c1,-6,-2,-3,-8,-7,0
O=C(O)COc1ccccc1/C=N/NC(=O)C(O)c1ccccc1 (stereo not drawn),-5,0,-2,2,6,0
CN(/N=C/c1ccc(O)cc1O)c1nc(-c2ccccc2)cc(-c2ccccc2)n1,-14,0,23,18,24,71*
C[C@@H]1CN([C@H](C)CO)C(=O)Cc2cc(NC(=O)Nc3ccccc3)ccc2O[C@@H]1CN(C)C(=O)Nc1ccc2c(c1)OCO2,-5,2,5,-6,-12,·
Fc1ccc(-n2c(CN3CCCCC3)n[nH]c2=S)cc1,13,14*,6,1,12,0
COc1ccc(/C=C/C(=O)NCCSCc2ccco2)cc1OC,4,2,8,10,15,3
CCCCCc1ccc(OCCCC[n+]2cccc(C)c2)c(CCCCC)c1,-23,-1,31,-73,49,-4
Cc1cccc(N2CN(Cc3cccnc3)CNC2=S)c1,-26,16*,3,15,9,-5
C=C(C)COc1ccc(-c2[nH]ncc2Oc2cccc(OC)c2)c(O)c1,110*,4,-41,39,13,76*
COc1ccc(C(=O)N2CCCC(Nc3ccc(C)c(C)c3)C2)cc1F (stereo not drawn),9,-2,12,8,31,51*
